{"source": "PubChem BioAssay (NCATS)", "note": "Records with an inconclusive call do not appear. Activity calls are given as the source filed them. Calls come from the whole dose curve; as a rule, active = well fitted curve in the direction sought with a large enough effect; inconclusive = small, poorly fitted or top-dose-only effect, or another doubt; inactive = no such curve, though single readings can be large; an effect the other way counts as inactive or inconclusive."}
{"molecular_target": "Cytochrome P450 2C19 (Homo sapiens) (UniProt P33261)", "sequence (P33261 whole entry, looked up)": "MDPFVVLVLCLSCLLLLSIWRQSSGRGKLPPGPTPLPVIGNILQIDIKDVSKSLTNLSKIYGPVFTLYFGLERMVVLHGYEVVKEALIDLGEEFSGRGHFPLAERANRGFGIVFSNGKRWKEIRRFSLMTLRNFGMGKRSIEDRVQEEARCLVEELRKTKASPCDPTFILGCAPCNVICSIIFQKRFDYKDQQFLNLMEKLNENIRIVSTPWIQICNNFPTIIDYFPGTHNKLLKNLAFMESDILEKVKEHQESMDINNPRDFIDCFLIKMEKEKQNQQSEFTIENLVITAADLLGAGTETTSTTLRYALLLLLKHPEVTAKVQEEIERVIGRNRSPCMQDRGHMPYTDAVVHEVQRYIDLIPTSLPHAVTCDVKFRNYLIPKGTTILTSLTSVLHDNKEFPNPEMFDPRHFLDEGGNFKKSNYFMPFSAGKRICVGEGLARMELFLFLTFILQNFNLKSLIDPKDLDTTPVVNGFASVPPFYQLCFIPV", "assay": "qHTS Assay for Inhibitors and Substrates of Cytochrome P450 2C19 (AID 899); note: nearly all actives have a fitted effect of over 60% in size; note: potency is the fitted concentration of half-maximal effect; for activity, negative = inhibition: % is set by controls: 0 for no effect and ±100 for the full control effect", "conditions": "recombinant CYP2C19, luciferin-H EGE luminescence; series mostly up to 57.1 µM; activity, negative = inhibition: at the top concentration", "how_it_was_run": "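Luminescent read-out of luciferin formed from Luciferin-H EGE (10uM, equal to KM). Enzyme 5nM in 50mM KPO4; compound added, 10 min at 37C, then NADPH regenerating system for 60 min at 37C. Full inhibition defined by 57uM ketoconazole.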"}
{"smiles": "C[C@H](NC(=O)/C(C#N)=C/c1ccc(O)c(O)c1)c1ccccc1", "Potency": "inactive"}
{"smiles": "N=C(N)SCCN", "activity, negative = inhibition": "62% (inactive)"}
{"smiles": "O=C(N[C@@H](Cc1ccccc1)C(=O)CCl)OCc1ccccc1", "Potency": "5.01 µM (active)"}
{"smiles": "Cn1ccnc1", "activity, negative = inhibition": "48.5% (inactive)"}
{"test_system": "not listed separately", "assay": "Confirmation and Secondary Assay for Modulators of Hemoglobin Beta Chain Splicing at IVS2 654 locus (AID 910);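 note: HeLa cells stably carrying EGFP split by mutant beta-globin IVS2-654 intron; % of control where 0% means no effect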", "conditions": "HeLa EGFP-654 splicing reporter, GFP fluorescence, 48 h; series mostly up to 46.1 µM; activation (splicing correction): at the top concentration", "how_it_was_run": "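HeLa cells stably expressing EGFP interrupted by β-globin IVS2-654 intron, seeded overnight in Opti-MEM/2% FCS, then treated 2 days at 37 °C. Restored splicing read as total peak GFP intensity per well by laser scanning cytometry (488 nm excitation, 500–520 nm emission); 500 nM antisense PNA as control.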"}
{"smiles": "CC1=C(/C=C/C(C)=C/C=C/C(C)=C\\C(=O)O)C(C)(C)CCC1", "activation (splicing correction)": "-2.97% (inactive)"}
{"smiles": "NC(N)=NC(N)=Nc1ccccc1", "activation (splicing correction)": "-0.186% [at 38.3 µM] (inactive)"}
{"smiles": "CC(C)NC[C@H](O)COc1ccc(CC(N)=O)cc1", "activation (splicing correction)": "7.48% (inactive)"}
{"smiles": "O=[N+]([O-])c1cccc2c(Br)[nH]nc12", "activation (splicing correction)": "1.31% (inactive)"}
{"smiles": "O=C(O)c1ccccc1Nc1ccccc1", "activation (splicing correction)": "9.04% (inactive)"}
{"smiles": "Cn1c(=O)c2[nH]c(C3CCCC3)nc2n(C)c1=O", "activation (splicing correction)": "5.12% (inactive)"}
{"smiles": "O=C(O)/C=C/c1ccc(O)c(O)c1", "activation (splicing correction)": "1.38% [at 38.3 µM] (inactive)"}
{"smiles": "O=C(O)c1cc2cc(F)ccc2[nH]1", "activation (splicing correction)": "0.767% [at 38.3 µM] (inactive)"}
{"smiles": "CN1C2CCC1CC(OC(c1ccccc1)c1ccccc1)C2", "note": "(centres undefined)", "activation (splicing correction)": "0.315% (inactive)"}
{"smiles": "CC(C)Cn1c(=O)n(C)c(=O)c2[nH]cnc21", "Potency": "inactive"}
{"smiles": "NCCCCN", "activation (splicing correction)": "-0.174% [at 38.3 µM] (inactive)"}
{"smiles": "NC(=O)CC[C@H](N)C(=O)O", "activation (splicing correction)": "-0.177% [at 38.3 µM] (inactive)"}
{"smiles": "N=C(N)SCCN", "activation (splicing correction)": "1.05% (inactive)"}
{"smiles": "NC1CONC1=O", "note": "(centres undefined)", "activation (splicing correction)": "6.29% (inactive)"}
{"smiles": "NCCCCN=C(N)N", "activation (splicing correction)": "1.22% (inactive)"}
